# Legend:
# Assay in all cases: DAPPL (digital affinity profiling via proximity ligation, sequencing); 10 mM Tris-HCl pH 7.5, 50 mM NaCl, 1 mM DTT, 4% glycerol, room temperature, 30 min; GST-TFs on glutathione beads, 16-mer random dsDNA library, 0.1% formaldehyde crosslink after washing; high values mean tight binding
# Settings in all cases: protein: recombinant; tags: N-terminal GST; dsDNA, one strand shown
# [1] = target: T1, ERF (Homo sapiens, UniProt P50548 1-548)
# T1 sequence: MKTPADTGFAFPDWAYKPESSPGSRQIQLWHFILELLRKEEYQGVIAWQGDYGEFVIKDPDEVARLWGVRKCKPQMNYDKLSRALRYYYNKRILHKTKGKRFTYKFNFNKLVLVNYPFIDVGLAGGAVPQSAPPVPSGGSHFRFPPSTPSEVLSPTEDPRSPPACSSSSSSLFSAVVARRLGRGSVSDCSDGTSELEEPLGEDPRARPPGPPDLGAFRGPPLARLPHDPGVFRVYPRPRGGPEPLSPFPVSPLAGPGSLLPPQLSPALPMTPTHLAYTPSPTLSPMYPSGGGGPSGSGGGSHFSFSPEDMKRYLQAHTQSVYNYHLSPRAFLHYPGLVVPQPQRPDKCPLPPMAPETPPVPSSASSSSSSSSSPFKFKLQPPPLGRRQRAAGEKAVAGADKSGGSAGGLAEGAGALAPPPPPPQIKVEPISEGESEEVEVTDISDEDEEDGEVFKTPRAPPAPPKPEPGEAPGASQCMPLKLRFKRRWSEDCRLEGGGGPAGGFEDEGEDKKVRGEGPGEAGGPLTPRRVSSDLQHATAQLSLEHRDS
# Procedure, shortened: (§1)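 GST fusions of human transcription factors were expressed in yeast and captured with glutathione beads. Once given DNA barcodes and pooled alongside a tag-only sample, they were incubated for 30 min at room temperature with 200 nmole of a random double-stranded 16-mer DNA library in Tris/NaCl/DTT/glycerol buffer, then washed, crosslinked (0.1% formaldehyde), proximity-ligated, PCR-amplified and sequenced on an Illumina NextSeq500. The binding signal of each hexamer is its read frequency for a factor divided by its frequency for the tag-only sample.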
# [2] = target: T2, ETV3L (Homo sapiens, UniProt Q6ZN32 1-361)
# T2 sequence: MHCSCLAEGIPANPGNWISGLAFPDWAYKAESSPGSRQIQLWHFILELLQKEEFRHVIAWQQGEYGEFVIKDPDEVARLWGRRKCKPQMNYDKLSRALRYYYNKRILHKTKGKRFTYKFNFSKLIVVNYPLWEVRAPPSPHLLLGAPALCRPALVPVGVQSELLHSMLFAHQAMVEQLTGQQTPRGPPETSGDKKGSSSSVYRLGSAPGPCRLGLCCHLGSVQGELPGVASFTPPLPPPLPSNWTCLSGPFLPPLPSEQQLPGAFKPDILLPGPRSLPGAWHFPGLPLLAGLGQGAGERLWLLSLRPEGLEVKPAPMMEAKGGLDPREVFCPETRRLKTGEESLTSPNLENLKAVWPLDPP
# Procedure, shortened: as §1
# [3] = target: T3, ETS2 (Homo sapiens, UniProt P15036 1-469)
# T3 sequence: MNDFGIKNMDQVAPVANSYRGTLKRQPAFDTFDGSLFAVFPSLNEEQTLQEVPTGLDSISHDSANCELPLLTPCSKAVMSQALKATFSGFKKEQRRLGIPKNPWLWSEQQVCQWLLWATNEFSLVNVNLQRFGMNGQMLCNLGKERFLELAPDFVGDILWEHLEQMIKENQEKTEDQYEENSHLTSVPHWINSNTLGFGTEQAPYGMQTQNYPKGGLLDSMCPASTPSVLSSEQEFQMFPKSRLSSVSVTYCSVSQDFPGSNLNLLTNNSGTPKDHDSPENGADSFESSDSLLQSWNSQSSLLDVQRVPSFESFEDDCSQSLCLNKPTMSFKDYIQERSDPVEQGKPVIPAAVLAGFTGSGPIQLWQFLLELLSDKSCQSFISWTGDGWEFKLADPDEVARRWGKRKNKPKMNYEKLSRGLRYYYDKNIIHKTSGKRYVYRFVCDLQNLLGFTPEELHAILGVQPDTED
# Procedure, shortened: as §1
# [4] = target: T4, SPDEF (Homo sapiens, UniProt O95238 1-335)
# T4 sequence: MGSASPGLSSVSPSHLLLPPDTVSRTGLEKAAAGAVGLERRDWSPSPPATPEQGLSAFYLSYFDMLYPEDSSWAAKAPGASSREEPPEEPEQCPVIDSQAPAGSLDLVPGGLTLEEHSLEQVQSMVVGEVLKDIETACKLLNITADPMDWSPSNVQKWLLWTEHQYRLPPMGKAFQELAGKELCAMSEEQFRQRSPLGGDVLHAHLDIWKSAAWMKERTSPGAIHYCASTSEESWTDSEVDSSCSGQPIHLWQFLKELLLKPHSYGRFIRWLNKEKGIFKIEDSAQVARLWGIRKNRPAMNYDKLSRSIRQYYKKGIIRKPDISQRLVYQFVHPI
# Procedure, shortened: as §1
# [5] = target: T5, ETV7 (Homo sapiens, UniProt Q9Y603 1-341)
# T5 sequence: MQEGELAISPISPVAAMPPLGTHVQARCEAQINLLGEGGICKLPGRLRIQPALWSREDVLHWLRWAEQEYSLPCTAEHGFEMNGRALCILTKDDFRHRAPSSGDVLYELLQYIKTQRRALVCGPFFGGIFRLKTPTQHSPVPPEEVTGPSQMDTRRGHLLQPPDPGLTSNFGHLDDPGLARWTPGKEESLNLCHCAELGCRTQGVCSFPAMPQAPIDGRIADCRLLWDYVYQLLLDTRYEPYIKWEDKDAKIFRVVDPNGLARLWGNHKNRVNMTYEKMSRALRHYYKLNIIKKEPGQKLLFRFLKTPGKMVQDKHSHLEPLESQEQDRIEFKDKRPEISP
# Procedure, shortened: as §1
# [6] = target: T6, ELF5 (Homo sapiens, UniProt Q9UKW6-2 1-255)
# T6 sequence: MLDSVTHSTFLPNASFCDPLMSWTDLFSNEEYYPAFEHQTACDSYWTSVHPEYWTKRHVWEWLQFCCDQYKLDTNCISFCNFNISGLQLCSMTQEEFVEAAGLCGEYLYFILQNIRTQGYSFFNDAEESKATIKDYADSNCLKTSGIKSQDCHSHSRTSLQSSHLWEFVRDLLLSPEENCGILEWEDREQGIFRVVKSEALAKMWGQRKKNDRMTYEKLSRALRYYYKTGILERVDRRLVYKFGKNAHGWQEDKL
# Procedure, shortened: as §1
# [7] = target: T7, ETV3 (Homo sapiens, UniProt P41162-2 1-143)
# T7 sequence: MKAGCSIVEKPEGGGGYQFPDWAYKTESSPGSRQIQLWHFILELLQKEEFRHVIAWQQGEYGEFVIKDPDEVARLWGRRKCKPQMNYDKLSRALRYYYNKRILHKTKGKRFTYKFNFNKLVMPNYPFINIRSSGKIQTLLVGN
# Procedure, shortened: as §1
# [8] = target: ETV6 (Homo sapiens, UniProt P41212 1-452)
# Procedure, shortened: as §1
# Chain of ETV6 (P41212 whole entry): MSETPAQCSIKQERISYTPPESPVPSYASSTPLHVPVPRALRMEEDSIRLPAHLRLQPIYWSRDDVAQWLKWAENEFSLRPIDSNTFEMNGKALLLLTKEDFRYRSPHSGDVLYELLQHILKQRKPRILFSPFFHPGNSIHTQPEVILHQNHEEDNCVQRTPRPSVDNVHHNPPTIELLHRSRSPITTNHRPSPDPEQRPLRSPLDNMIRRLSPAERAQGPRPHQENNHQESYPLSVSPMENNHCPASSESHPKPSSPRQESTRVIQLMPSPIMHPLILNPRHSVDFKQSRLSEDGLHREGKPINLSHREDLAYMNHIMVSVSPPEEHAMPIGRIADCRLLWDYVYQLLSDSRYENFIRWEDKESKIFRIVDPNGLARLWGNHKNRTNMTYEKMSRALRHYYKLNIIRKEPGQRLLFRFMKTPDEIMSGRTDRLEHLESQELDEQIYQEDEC
Sequence,binding signal [1],binding signal [2],binding signal [3],binding signal [4],binding signal [5],binding signal [6],binding signal [7],binding signal [8]
AACCTT,"1.39 fold enrichment (6-mer frequency, TF over GST control)","1.27 fold enrichment (6-mer frequency, TF over GST control)","1.38 fold enrichment (6-mer frequency, TF over GST control)","1.29 fold enrichment (6-mer frequency, TF over GST control)","1.29 fold enrichment (6-mer frequency, TF over GST control)","1.33 fold enrichment (6-mer frequency, TF over GST control)","1.28 fold enrichment (6-mer frequency, TF over GST control)","1.27 fold enrichment (6-mer frequency, TF over GST control)"
CTGTAC,"1.18 fold enrichment (6-mer frequency, TF over GST control)","1.35 fold enrichment (6-mer frequency, TF over GST control)","1.33 fold enrichment (6-mer frequency, TF over GST control)","1.57 fold enrichment (6-mer frequency, TF over GST control)","1.22 fold enrichment (6-mer frequency, TF over GST control)","1.36 fold enrichment (6-mer frequency, TF over GST control)","1.31 fold enrichment (6-mer frequency, TF over GST control)","1.3 fold enrichment (6-mer frequency, TF over GST control)"
AAGTTA,"1.24 fold enrichment (6-mer frequency, TF over GST control)","1.18 fold enrichment (6-mer frequency, TF over GST control)","1.24 fold enrichment (6-mer frequency, TF over GST control)","1.08 fold enrichment (6-mer frequency, TF over GST control)","1.21 fold enrichment (6-mer frequency, TF over GST control)","1.21 fold enrichment (6-mer frequency, TF over GST control)","1.19 fold enrichment (6-mer frequency, TF over GST control)","1.3 fold enrichment (6-mer frequency, TF over GST control)"
ATGCTT,"1.27 fold enrichment (6-mer frequency, TF over GST control)","1.36 fold enrichment (6-mer frequency, TF over GST control)","1.28 fold enrichment (6-mer frequency, TF over GST control)","1.32 fold enrichment (6-mer frequency, TF over GST control)","1.33 fold enrichment (6-mer frequency, TF over GST control)","1.38 fold enrichment (6-mer frequency, TF over GST control)","1.31 fold enrichment (6-mer frequency, TF over GST control)","1.3 fold enrichment (6-mer frequency, TF over GST control)"
ATATTA,"1.16 fold enrichment (6-mer frequency, TF over GST control)","1.17 fold enrichment (6-mer frequency, TF over GST control)","1.06 fold enrichment (6-mer frequency, TF over GST control)","1.11 fold enrichment (6-mer frequency, TF over GST control)","1.1 fold enrichment (6-mer frequency, TF over GST control)","1.09 fold enrichment (6-mer frequency, TF over GST control)","1.18 fold enrichment (6-mer frequency, TF over GST control)","1.13 fold enrichment (6-mer frequency, TF over GST control)"
AATGAC,"1.35 fold enrichment (6-mer frequency, TF over GST control)","1.43 fold enrichment (6-mer frequency, TF over GST control)","1.45 fold enrichment (6-mer frequency, TF over GST control)","1.37 fold enrichment (6-mer frequency, TF over GST control)","1.29 fold enrichment (6-mer frequency, TF over GST control)","1.36 fold enrichment (6-mer frequency, TF over GST control)","1.35 fold enrichment (6-mer frequency, TF over GST control)","1.49 fold enrichment (6-mer frequency, TF over GST control)"
TTCTCA,"1.21 fold enrichment (6-mer frequency, TF over GST control)","1.23 fold enrichment (6-mer frequency, TF over GST control)","1.21 fold enrichment (6-mer frequency, TF over GST control)","1.17 fold enrichment (6-mer frequency, TF over GST control)","1.26 fold enrichment (6-mer frequency, TF over GST control)","1.23 fold enrichment (6-mer frequency, TF over GST control)","1.34 fold enrichment (6-mer frequency, TF over GST control)","1.26 fold enrichment (6-mer frequency, TF over GST control)"
TCACGA,"1.14 fold enrichment (6-mer frequency, TF over GST control)","1.04 fold enrichment (6-mer frequency, TF over GST control)","1.13 fold enrichment (6-mer frequency, TF over GST control)","1.17 fold enrichment (6-mer frequency, TF over GST control)","1.16 fold enrichment (6-mer frequency, TF over GST control)","1.03 fold enrichment (6-mer frequency, TF over GST control)","1.14 fold enrichment (6-mer frequency, TF over GST control)","1.16 fold enrichment (6-mer frequency, TF over GST control)"
TCAACT,"1.31 fold enrichment (6-mer frequency, TF over GST control)","1.32 fold enrichment (6-mer frequency, TF over GST control)","1.34 fold enrichment (6-mer frequency, TF over GST control)","1.27 fold enrichment (6-mer frequency, TF over GST control)","1.12 fold enrichment (6-mer frequency, TF over GST control)","1.24 fold enrichment (6-mer frequency, TF over GST control)","1.31 fold enrichment (6-mer frequency, TF over GST control)","1.33 fold enrichment (6-mer frequency, TF over GST control)"
ACCCAT,"1.31 fold enrichment (6-mer frequency, TF over GST control)","1.34 fold enrichment (6-mer frequency, TF over GST control)","1.37 fold enrichment (6-mer frequency, TF over GST control)","1.21 fold enrichment (6-mer frequency, TF over GST control)","1.37 fold enrichment (6-mer frequency, TF over GST control)","1.24 fold enrichment (6-mer frequency, TF over GST control)","1.25 fold enrichment (6-mer frequency, TF over GST control)","1.24 fold enrichment (6-mer frequency, TF over GST control)"
ACATCT,"1.24 fold enrichment (6-mer frequency, TF over GST control)","1.24 fold enrichment (6-mer frequency, TF over GST control)","1.27 fold enrichment (6-mer frequency, TF over GST control)","1.26 fold enrichment (6-mer frequency, TF over GST control)","1.49 fold enrichment (6-mer frequency, TF over GST control)","1.3 fold enrichment (6-mer frequency, TF over GST control)","1.17 fold enrichment (6-mer frequency, TF over GST control)","1.29 fold enrichment (6-mer frequency, TF over GST control)"
TTGCAT,"1.37 fold enrichment (6-mer frequency, TF over GST control)","1.56 fold enrichment (6-mer frequency, TF over GST control)","1.42 fold enrichment (6-mer frequency, TF over GST control)","1.51 fold enrichment (6-mer frequency, TF over GST control)","1.35 fold enrichment (6-mer frequency, TF over GST control)","1.4 fold enrichment (6-mer frequency, TF over GST control)","1.49 fold enrichment (6-mer frequency, TF over GST control)","1.38 fold enrichment (6-mer frequency, TF over GST control)"
CTAGCT,"1.21 fold enrichment (6-mer frequency, TF over GST control)","1.29 fold enrichment (6-mer frequency, TF over GST control)","1.25 fold enrichment (6-mer frequency, TF over GST control)","1.27 fold enrichment (6-mer frequency, TF over GST control)","1.33 fold enrichment (6-mer frequency, TF over GST control)","1.27 fold enrichment (6-mer frequency, TF over GST control)","1.24 fold enrichment (6-mer frequency, TF over GST control)","1.32 fold enrichment (6-mer frequency, TF over GST control)"
ATTTAA,"1.21 fold enrichment (6-mer frequency, TF over GST control)","1.19 fold enrichment (6-mer frequency, TF over GST control)","1.28 fold enrichment (6-mer frequency, TF over GST control)","1.24 fold enrichment (6-mer frequency, TF over GST control)","1.27 fold enrichment (6-mer frequency, TF over GST control)","1.1 fold enrichment (6-mer frequency, TF over GST control)","1.13 fold enrichment (6-mer frequency, TF over GST control)","1.21 fold enrichment (6-mer frequency, TF over GST control)"
CTCTGA,"1.22 fold enrichment (6-mer frequency, TF over GST control)","1.07 fold enrichment (6-mer frequency, TF over GST control)","1.25 fold enrichment (6-mer frequency, TF over GST control)","1.11 fold enrichment (6-mer frequency, TF over GST control)","1.34 fold enrichment (6-mer frequency, TF over GST control)","1.11 fold enrichment (6-mer frequency, TF over GST control)","1.19 fold enrichment (6-mer frequency, TF over GST control)","1.16 fold enrichment (6-mer frequency, TF over GST control)"

# Reference: PMC7862700, “An all-to-all approach to the identification of sequence-specific readers for epigenetic DNA modifications on cytosine”
